# According to PubChem BioAssay AID686971 (National Center for Advancing Translational Sciences (NCATS), 2013):
# Out of some 360,000 compounds screened, about 7,500 (2.1%) were called active. Where a call stands in place of a potency, no number is given. Inconclusive results (about 8%) are left out. The call rests on the fitted dose curve; in most records, active means well fitted cell-killing curve with a large enough effect; inconclusive means small, poorly fitted or top-dose-only effect, or effect the other way, or another doubt; inactive means no such curve, though single readings can be large or run the other way. The full list was thinned out, with actives kept by preference.
# Assay: qHTS for induction of synthetic lethality in tumor cells producing 2HG: qHTS for the HT-1080-IDH1KD cell line
# Settings: HT-1080 IDH1 knockdown viability, ATP luminescence, 48 h; series mostly up to 46.1 µM
# Source text: Unbiased genomic sequencing for 22 glioma genomes found recurrent mutation of IDH1 on chromosome 2q33, a gene encoding the cytosolic isoform of IIDH1 associated with the tri-carboxylic acid cycle (TCA) that catalyzes the oxidative decarboxylation of isocitrate, yielding alpha-ketoglutarate and CO2 via NADP+ to NADPH conversion. Subsequent studies confirmed the recurrent IDH mutations in up to 70% of secondary gliomas and in 10% of AML cases. In addition, the somatic mutation of cancer-associated IDH1 is a point mutation resulting in various amino-acid substituents at Arginine132 (IDH1 R132), a key residue found in the enzyme's active site that when mutated, results in the loss-of-function in metabolizing isocitrate but confers a gain-of-function to produce the oncometabolite 2-hydroxyglutarate (2HG). This in effect defines IDH1 as an oncogene and provides an extraordinary opportunity to discover chemical probes against mutant IDH1 that may translate into much needed new therapies for glioma and AML patients.
# This assay aims to perform a synthetic-lethal screen for chemical probes specific for 2HG-producing tumor cells using matched paired cell lines (1) HT-1080-NT fibrosarcoma cell line that overproduces 2HG and (2) HT-1080-IDH1KD cell line which has IDH1 expression knocked-down. Desirable compounds are toxic to the NT fibrosarcoma cell line but not to the IDH1KD cell line. The data in this AID corresponds to the results of the qHTS against the HT-1080 IDH1KD cell line.
# [1] Dang L, Jin S, Su SM. IDH mutations in glioma and acute myeloid leukemia. Trends of Mol Med. 2010; 16(9): 387-97.
# [2] Dang L et al. Cancer-associated IDH1 mutations produce 2-hydroxyglutarate. Nature. 2010; 465(7300):966.
# Molecular Libraries Probe Production Centers Network [MLPCN]
# NIH Chemical Genomics Center [NCGC]
# Assay Submitter (PI): Lenny Dang Ph.D., Agios Pharmaceuticals
# Suspensions of trypsinized HT-1080-IDH1KD cells were dispensed into white, tissue culture-treated, solid 1536-well plates at 5uL/well (750 cells/well final concentration) in RPMI medium supplemented with 5% FBS. Plates were incubated at 37 degrees C for 2 hours, after which 23 nL of compounds or DMSO were delivered to each well using a pin tool. Plates were then incubated at 37 degrees C for an additional 48 hours. CellTiter-Glo viability reagent (Promega) was dispensed into wells (2.5uL/well) and incubated at room temperature for 10 minutes. The plates were measured on a PerkinElmer ViewLux plate reader for luminescent signal (clear filter, 1 sec exp.). DMSO-treated control wells and media-only (no cells) control wells were used to normalize %Activity of identified toxic compounds; DMSO-treated wells corresponded to 0%Activity (100% viability), while media-only controls were used to normalize 100%Activity (0% viability). To minimize variability between cell lines, both HT-1080-NT and HT-1080-IDH1KD lines were dispensed and treated with identical compound series in single batches.
# Concentration-response curves were fitted to the signals arising from the resulting luminescence. The concentration-effect curves were then classified based on curve quality (r2), response magnitude and degree of measured activity, and compounds were subsequently categorized based on their curve class.
# Potency means the concentration at half of the fitted maximal effect.
row,SMILES,Potency
1,Cc1ccc(-c2cc(=O)c3ccc(F)cc3[nH]2)cc1,inactive
2,Cc1cccc(-c2cnc(C(O)c3cc(C)cc(C)c3)[nH]2)c1 (stereo not given),inactive
3,Cc1ccc(O)c(CNc2nc3ccccc3[nH]2)c1,inactive
4,CC(C)C[C@H](NC(=O)N1CC(=O)Nc2ccccc21)C(=O)N[C@H](Cc1ccccc1)C(=O)O,inactive
5,COc1ccc([C@H]2N[C@]3(CCCN(CC4CCCCC4)C3=O)[C@H]3C(=O)N(C)C(=O)[C@@H]23)cc1,inactive
6,N#CCSc1ccccc1NC(=O)CN1C(=O)NC(CCc2ccccc2)C1=O (stereo not given),inactive
7,Cc1ccc(F)c(S(=O)(=O)NC(=O)C2(C)CCN2C(=O)c2ccco2)c1 (stereo not given),inactive
8,C[C@]12CC[C@H](O)CC1=CCC1C2CC[C@@]2(C)C1CC[C@@H]2NC(=O)CCC(=O)O (stereo not given in full),inactive
9,O=C(Nc1cnn(Cc2ccc(Cl)cc2)c1)C1CCCC1,inactive
10,C=CCSc1nsc(NC(=O)Nc2cccc(C(C)=O)c2)n1,16.4 µM (active)
11,CCC(=O)N1CCC(C)(C(=O)Nc2cc(OC)c(OC)c(OC)c2)C1 (stereo not given),inactive
12,O=C1NC(Cc2ccccc2)c2nc3ccc(Br)cc3c(=O)n2-c2cc3ccccc3cc21 (stereo not given),inactive
13,CCNC(=O)C1(C)CCCN(C(=O)c2ccc3ccccc3n2)C1 (stereo not given),inactive
14,COc1ccc(S(=O)(=O)/N=C2\C=C(NS(=O)(=O)c3ccccc3)C(=O)c3ccccc32)cc1,20.6 µM (active)
15,C[C@@H]1Cn2cnc(C(=O)Nc3ccc(CNC(=O)OC(C)(C)C)cc3)c2C(=O)N1,inactive
16,COc1ccc(C(CNC(=O)CSc2ccccc2)N2CCOCC2)cc1 (stereo not given),inactive
17,COc1ccccc1CNc1nc(Nc2ccccc2Cl)c2sccc2n1,inactive
18,Cc1ccsc1C(=O)OCC(=O)c1cc(C)n(CC2CCCO2)c1C (stereo not given),inactive
19,COc1ccc(NC(=O)C[C@H]2C(=O)N(CCc3ccccc3)C[C@@H]2C)cc1,inactive
20,CCCCN1C(=O)C(CC(=O)NCc2cccs2)CC(C(=O)N2CCCCCC2)=C1C (stereo not given),inactive
21,COc1cccc(/C=N/Nc2ncc(C(F)(F)F)cc2Cl)c1O,9.2 µM (active)
22,COc1cccc2c1C(=O)c1c(O)c3c(c(O)c1C2=O)CC(O)(C(C)=NNC(=O)c1ccc(Cl)c(Cl)c1)CC3OC1CC(N)C(O)C(C)O1 (stereo not given),1.16 µM (active)
23,CC1(C)OC(=O)C2=C(C[C@@H](C3CC3)O[C@H]2c2ccc(Cl)cc2)O1,inactive
24,O=C(Nc1ccc2c(c1)OCCO2)C1c2ccccc2OCC(=O)N1Cc1ccccn1 (stereo not given),inactive

row,SMILES,Potency
1,O=C(NCc1nnnn1-c1ccc(Cl)cc1)c1ccc2c(c1)OCO2,inactive
2,CN(Cc1ccccc1)C(=O)CCC1CCN(C(=O)c2ccco2)CC1,inactive
3,COC(=O)c1ccc2nc(-c3cccc(Br)c3)c(Cc3ccc(OC)cc3C)n2c1,inactive
4,COc1cc(OC)c(C(=O)NCc2ccc3c(c2)OCO3)cc1OC,inactive
5,CCCNC(=O)c1cc(C2CCCN(C(=O)c3ccc4c(c3)CCO4)C2)on1 (stereo not given),inactive
6,O=C(COC(=O)c1ccc(S(=O)(=O)N2CCCCCC2)cc1)Nc1ccccc1C(F)(F)F,inactive
7,COc1cc(OC)cc(C2=Cc3ccccc3C(CC(=O)c3ccco3)N2c2ccc(-c3cnc(OC)nc3)cc2)c1 (stereo not given),inactive
8,CCOC(=O)N1CCN(C(=O)c2ccc(S(=O)(=O)Nc3cccc(C(F)(F)F)c3)cc2)CC1,inactive
9,Cc1cc(C)n(-c2nc(C(F)(F)F)nc3ccccc23)n1,inactive
10,Cc1ccc(C)c(NC(=O)CCC(=O)NNC(=O)c2cccs2)c1,inactive
11,Cc1ccc(-c2ccc(CN3C(C)C(=O)N(Cc4cn(CCC5OCCCO5)nn4)CCS3(=O)=O)cc2)cc1 (stereo not given),inactive
12,CCN(CC)CCn1cnc2c1c(=O)[nH]c(=O)n2Cc1ccccc1,inactive
13,COc1c(C)cc(C(O)c2ncc(-c3cccc(C(F)(F)F)c3)[nH]2)cc1C (stereo not given),inactive
14,Cc1ccc(CS(=O)(=O)c2ncc(Cl)c(C(=O)Nc3nnc(C)s3)n2)cc1,20.6 µM (active)
15,CCCCCCCCN1C(=O)[C@H](CC(=O)NCC23CC4CC(CC(C4)C2)C3)C[C@@]2(C(=O)OC)CCCCC=C12,inactive
16,COc1ccc(CNC(=O)C2CC(c3ccc(C(F)(F)F)cc3)=NO2)cc1 (stereo not given),inactive
17,CCc1nc2c(OCc3ccc(Cl)cc3Cl)cccn2c1N(C)C(=O)C(C)C,16.4 µM (active)
18,COc1cccc(-c2cc3nc(NCCOc4ccccc4Cl)n(C)c(=O)c3s2)c1,inactive
19,Cc1c(C(=O)NCc2ccc(C#N)cc2)sc(=O)n1Cc1ccc(C(=O)N(C)C)cc1,inactive
20,Cc1ccccc1OCC(=O)Nc1ccc(N2CCN(C(=O)C(C)C)CC2)c(Cl)c1,13 µM (active)
21,CC(=O)Nc1cc(-c2cccc(CO)c2)cn2c(-c3cccc(C(F)(F)F)c3)cnc12,inactive
22,CCCCN1CC(COCc2ccccc2)OCCS1(=O)=O (stereo not given),inactive
23,Cc1cccc(C)c1-n1nnnc1C1(C)CCC(=O)N1CCOc1ccccc1 (stereo not given),inactive
24,O=C(COC(=O)CCc1c[nH]c(=O)[nH]1)Nc1ccccc1Cl,inactive

row,SMILES,Potency
1,Cc1cc(=O)c2ccc(NC(=O)c3ccccc3)cc2[nH]1,inactive
2,O=S1(=O)CC(N2CCN(CCO)CC2)CN1Cc1cn(Cc2ccc(Cl)cc2)nn1 (stereo not given),inactive
3,O=C(Nc1nnc(C2CC2)s1)c1ccccn1,5.01 µM (active)
4,Cc1nc2ccccn2c(=O)c1NC(=O)c1ccc(Br)o1,inactive
5,CC(C)OC(=O)CC(=O)CC(O)c1cccc([N+](=O)[O-])c1 (stereo not given),inactive
6,O=C(NC1CCN(Cc2ccccc2)CC1)c1cc(Br)c(Br)[nH]1,inactive
7,COc1cccc(NC(=O)C2(C)CCN2C(=O)CCC2CCCC2)c1 (stereo not given),inactive
8,O=C(COC(=O)c1ccncc1)c1ccccc1,inactive
9,COc1cc(OC)cc(C(=O)N[C@H](C(=O)NNC(=O)c2ccc(Br)cc2)C(C)C)c1,inactive
10,COc1ccc(OC)c(C(O)c2ncc(-c3cccc(C(F)(F)F)c3)[nH]2)c1 (stereo not given),inactive
11,Cc1cc(Br)cn2c(Cc3ccccc3C(F)(F)F)c(-c3ccc(Cl)cc3)nc12,inactive
12,Cc1[nH]c2ccccc2c1C(=O)COC(=O)c1c(-c2ccccc2)noc1C,23.1 µM (active)
13,CCN(CC)C(=O)C1=C(C)N(Cc2ccc(OC)cc2)C(=O)C(CC(=O)NCCCCc2ccccc2)C1 (stereo not given),inactive
14,CC(=NNC(N)=O)C1CC2CCC1CC2 (stereo not given),inactive
15,N=C1C(c2nc3ccccc3[nH]2)=C(O)CN1NC(=O)c1c[nH]c2ccccc12,inactive
16,O=C(Nc1cccc(Cl)c1)c1cc([N+](=O)[O-])ccc1N1CCN(CCO)CC1,inactive
17,COc1cc(C#Cc2ccc3cc(CCCO)oc(=O)c3c2)cc(OC)c1,2.06 µM (active)
18,N#C/C=C(/c1ccc(F)cc1)N1CCOCC1,inactive
19,CCOC(=O)[C@]12CCCC=C1N(CCC1=CCCCC1)C(=O)[C@H](CC(=O)NCCCOC)C2,inactive
20,N#CC1(Nc2ccc3c4c(cccc24)CC3)CCCCC1,inactive
21,Cc1ccc(F)c(S(=O)(=O)NC(=O)C2(C)CCN2C(=O)CCc2cccs2)c1 (stereo not given),inactive
22,COc1cccc(CN2CCC(C(=O)NC(c3ccc4c(c3)OCO4)c3ccccn3)CC2)c1 (stereo not given),inactive
23,CCOC(=O)N1CCN(C(=O)c2ccccc2N(Cc2ccccc2)S(=O)(=O)c2ccc(OC)cc2)CC1,3.26 µM (active)
24,COc1ccc(CS(=O)/C(Cl)=C(/Cl)C(=O)Nc2ccc(OC)nc2)cc1 (stereo not given),18.4 µM (active)

row,SMILES,Potency
1,CN(c1ccccc1)S(=O)(=O)c1cc(C(=O)Nc2nc3ccccc3[nH]2)ccc1Cl,inactive
2,Oc1ccc(Br)cc1/C=N/Nc1ccccn1,6.51 µM (active)
3,O=C(c1cc(C2CCCCN2S(=O)(=O)c2ccccc2)on1)N1CCOCC1 (stereo not given),inactive
4,CCc1ccccc1OCC(=O)Nc1ccc(C)c(S(=O)(=O)N2CCCCCC2)c1,inactive
5,O=C(NCc1ccc(F)cc1)c1cc(C2CCCCN2C(=O)c2cccs2)on1 (stereo not given),inactive
6,CCOC(=O)C1=CC[C@@H](c2ccccc2)N(S(=O)(=O)c2ccc(C)cc2)[C@H]1c1cccc(OC)c1,inactive
7,O=[N+]([O-])/C=C/c1ccc2c(ccn2Cc2ccccc2)c1,16.4 µM (active)
8,Cc1ccc(S(=O)(=O)N2CCC(C(=O)NCCC3=CCCCC3)CC2)cc1C,inactive
9,Cc1ccccc1OS(=O)(=O)c1cccc([N+](=O)[O-])c1,inactive
10,Cc1onc(-c2ccccc2Cl)c1C(=O)OCC(=O)c1ccccc1,inactive
11,O=C(O)c1ccccc1Cc1ccc(F)c2ccccc12,inactive
12,N#Cc1c(NC(=O)CCCl)sc2c1CCCCC2,23.1 µM (active)
13,C/C(=N/NC(=O)CCc1ccccc1)c1ccco1,inactive
14,Cn1nccc1C(=O)NC1CCCc2c1cnn2-c1ccc(F)cc1F (stereo not given),0.92 µM (active)
15,COc1cccc(NC(=O)c2nn(C34CC5CC(CC(C5)C3)C4)cc2[N+](=O)[O-])c1,inactive
16,CC[C@@H]1Cc2cc(O)ccc2C2=C1c1ccc(O)cc1C[C@H]2CC,14.6 µM (active)
17,CCc1ccc2c(c1)NC(=O)C2(C)Cc1ccc(OC(F)(F)F)cc1 (stereo not given),23.1 µM (active)
18,COc1cc(NC(=O)c2cncc(-c3ccc(C#N)cc3)c2)cc(C(=O)Nc2cccc(C(F)(F)F)c2)c1,inactive
19,Cc1nc(C(F)(F)F)ccc1C(=O)N1CCC1(C)C(=O)NS(=O)(=O)c1ccccc1 (stereo not given),inactive
20,CN(c1ccccc1)S(=O)(=O)c1ccc(Cl)c(C(=O)NCCc2c[nH]c3ccccc23)c1,inactive
21,CCCNC(=O)c1cc(C2CCCCN2S(=O)(=O)c2cn(C)cn2)on1 (stereo not given),inactive
22,O=C(CCCn1c(=O)[nH]c2cc(Cl)ccc2c1=O)NCCN1CCN(c2ccccc2)CC1,inactive
23,COc1ccc(-c2c(C#Cc3ccccc3)c3ccccc3n2C)cc1,inactive
